Rows were chosen to be rich in hits. Some 6.9% of all compounds tested hit in one or more screens of this group.
IL-1B inflam inh = inflammasome signaling inhibition, IL-1 beta readout; THP-1 LPS/ATP IL-1B secretion, AlphaLISA, 16 h; stronger effect = lower value; activity change, % at 57.5 µM; hit rate 4.7% among 360,000; AID 743279; in the data active means activity change below about -50%; inconclusive means mostly about -30% to -49%; further: on the % scale 0 is the no-effect control and ±100 the full control effect
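Secreted IL-1B measured by AlphaLISA bead assay after 16 h compound exposure of THP-1 cells; compounds (final up to 57.5 uM) added 1 h before LPS (250 ng/mL) and ATP (1.25 mM) stimulation; lower signal means less secretion.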
SW480 rereplic = DNA re-replication induction in SW480 cells. SW480 DNA re-replication, Hoechst DNA content imaging, 48 h. Potency, µM (top dose mostly 46.1 µM), for the others: top-dose re-replication activation, hits mostly activators. hit rate 1.8% among 340,000; further: potency means the concentration at half of the fitted maximal effect; % of control where 0% means no effect; nearly all actives have a fitted effect of over 55% in size
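Image-based read-out: total Hoechst fluorescence of nuclei (405 nm excitation, 500-530 nm emission), with hits raising the fraction of high-intensity nuclei. SW480 colon cells incubated 48 hr with compounds at 37 C.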
MCF10A rereplic = induces DNA re-replication in MCF 10a normal breast cells | MCF 10A DNA re-replication, Hoechst nuclear intensity, 48 h | AID 624296 | hit rate 2.9% among 350,000 | Potency, µM (doses to about 46.1 µM), for inactives: top-dose activity, positive = re-replication, usual class: activators; further: potency means the concentration at half of the fitted maximal effect; % of control where 0% means no effect; nearly all actives have a fitted effect of over 50% in size
Vif-APOBEC3F blk = blocks the Vif interaction with APOBEC3F; Potency, µM (doses to about 46.1 µM), without a hit: top-dose activity, negative = active; hit rate 0.2% among 390,000; HeLa A3F-eYFP + Vif (tagged APOBEC3F with the HIV-1 protein that degrades it), YFP fluorescence increase; further: potency means the concentration at half of the fitted maximal effect; % of control where 0% means no effect; nearly all actives have a fitted effect of over 65% in size
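HeLa cells stably expressing Vif plus C-terminally eYFP-tagged A3F were seeded, incubated overnight at 37 deg C, dosed with compound, incubated overnight again at 37 deg C. Yellow fluorescence (Ex 488/Em 500-530) reported blocked Vif-mediated A3F-eYFP degradation.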
Vif-APOBEC3G blk = inhibitors of Vif-APOBEC3G interaction. Q9HC16. HeLa A3G-eYFP + Vif (tagged APOBEC3G with the HIV-1 protein that degrades it), YFP fluorescence, overnight. Potency, µM (doses to about 46.1 µM), without a hit: at the top dose activity, negative = active, actives largely listed as inhibitors. hit rate 0.076% among 410,000. AID 602310; further: potency means the concentration at half of the fitted maximal effect; on the % scale 0 is the no-effect control and ±100 the full control effect; nearly all actives have a fitted effect of over 60% in size
Target sequence (Q9HC16 whole entry, looked up): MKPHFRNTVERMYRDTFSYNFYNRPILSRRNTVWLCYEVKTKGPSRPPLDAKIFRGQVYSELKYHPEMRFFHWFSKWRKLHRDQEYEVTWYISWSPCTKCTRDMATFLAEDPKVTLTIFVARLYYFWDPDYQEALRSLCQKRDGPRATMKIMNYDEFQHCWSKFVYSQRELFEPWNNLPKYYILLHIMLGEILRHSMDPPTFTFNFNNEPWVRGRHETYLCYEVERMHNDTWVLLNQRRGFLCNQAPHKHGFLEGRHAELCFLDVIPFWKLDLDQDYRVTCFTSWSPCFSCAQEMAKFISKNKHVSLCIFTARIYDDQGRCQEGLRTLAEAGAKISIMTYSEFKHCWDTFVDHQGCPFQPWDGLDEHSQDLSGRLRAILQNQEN
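Read-out is eYFP fluorescence (Ex 488/Em 500-530) from Vif-expressing HeLa A3G-eYFP cells; more signal means A3G escaped Vif-mediated degradation. Cells plated overnight, compound pinned in, incubated overnight at 37 deg C.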
Giardia killer = kills Giardia lamblia; AID 540267; hit rate 0.15% among 340,000; activity change, % at 7.66 µM, hits read low; Giardia lamblia trophozoite viability; in the data active means activity change below about -80%; inconclusive means between about -30% and that limit;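 further: parasites exposed to compound for two days anaerobically before the ATP read; on the % scale 0 is the no-effect control and ±100 the full control effect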
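Giardia trophozoites, 100 cells per well, were exposed to compounds for 48 hrs at 37 deg C under anaerobic conditions; viability was then read as ATP content by bioluminescence after 15-30 min at room temperature.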
* = called active by the depositor; [ ] = dose if it differs, or a comment. Unless noted, the call rests on the fitted dose curve; in most records, active means well fitted curve in the direction sought with a large enough effect; inconclusive means small, poorly fitted or top-dose-only effect, or another doubt; inactive means no such curve, though single readings can be large; an effect the other way counts as inactive or inconclusive.

`Cc1cc(C(=O)Nc2cccc(F)c2)c2c(C)nn(-c3cccc(Cl)c3C)c2n1` gave Vif-APOBEC3F blk -14% and Vif-APOBEC3G blk -9%.
For Cc1sc(N)nc1-c1cccc([N+](=O)[O-])c1 the results were Vif-APOBEC3G blk 2% and Giardia killer -23.
`Cc1ccc(C)c(N2CCN(C(=O)c3cc4c(C)nc5ccccc5c4o3)CC2)c1` gave IL-1B inflam inh 1, SW480 rereplic -9%, MCF10A rereplic 21µM*, Vif-APOBEC3F blk inconclusive, Vif-APOBEC3G blk 5% and Giardia killer -21.
For CCOc1cnn(-c2ccccc2)c(=O)c1Cl the results were IL-1B inflam inh inconclusive, SW480 rereplic 6%, MCF10A rereplic 26µM*, Vif-APOBEC3F blk 6%, Vif-APOBEC3G blk -1% and Giardia killer 4.
`COc1ccc(/C=C\c2nccc3c2[nH]c2ccccc23)cc1` gave Vif-APOBEC3G blk inconclusive and Giardia killer 2.
S=C1NC[C@H](Cc2ccccc2)N1CC1CCN(CCCC2CCCC2)CC1 was read as IL-1B inflam inh -67*, SW480 rereplic inconclusive, MCF10A rereplic inconclusive, Vif-APOBEC3F blk -10%, Vif-APOBEC3G blk 3% and Giardia killer 6.
CCN=C1S/C(=C\c2ccc(-c3cccc(C(=O)O)c3)o2)C(=O)N1CC was read as IL-1B inflam inh 0, SW480 rereplic 5.8µM*, MCF10A rereplic inconclusive, Vif-APOBEC3F blk inconclusive, Vif-APOBEC3G blk -21% and Giardia killer -10.
CCOc1ccc(NC(=O)c2nn(C)c3c2COc2ccccc2-3)cc1 was read as Vif-APOBEC3F blk 1% and Vif-APOBEC3G blk -3%.
`Cc1c(C(=O)OCC(C)C)[nH]c2c1C(=O)CC(c1cccs1)C2` (centres undefined) gave IL-1B inflam inh 60, SW480 rereplic 3.7µM*, MCF10A rereplic inconclusive, Vif-APOBEC3F blk -5%, Vif-APOBEC3G blk inconclusive and Giardia killer -4.
CC(C)C1(c2ccsc2)NC(=O)NC1=O (centres undefined) was read as IL-1B inflam inh 0, SW480 rereplic -2%, MCF10A rereplic -7%, Vif-APOBEC3F blk 7%, Vif-APOBEC3G blk 1% and Giardia killer 10.
COc1cccc(NC(=O)C2CCCN(S(=O)(=O)c3cn(C(C)C)cn3)C2)c1 (centres undefined) was read as Vif-APOBEC3F blk 0% and Vif-APOBEC3G blk 9%.
`Cc1cccc(C)c1NC(=O)COC(=O)c1c2c(nc3ccccc13)/C(=C\c1ccc3c(c1)OCO3)CCC2` gave IL-1B inflam inh 13, SW480 rereplic inconclusive, MCF10A rereplic inconclusive, Vif-APOBEC3F blk 6%, Vif-APOBEC3G blk -9% and Giardia killer 0.
`O=[N+]([O-])c1ccccc1/C=C1\C=Cc2ccccc21` gave Vif-APOBEC3G blk -1%.
For CC(CCC(C)[n+]1cccc(Br)c1)[n+]1cccc(Br)c1 (centres undefined) the results were Vif-APOBEC3G blk 1%.
For Cc1ccc(Cn2ccnc2SCC(=O)Nc2nc3ccccc3s2)cc1 the results were Vif-APOBEC3F blk -12% and Vif-APOBEC3G blk 5%.
Screening Cc1ccc(NC(=O)[C@H](NC(=O)[C@@H]2Cc3ccccc3CN2)c2ccccc2)cc1C returned IL-1B inflam inh -4, SW480 rereplic -3%, MCF10A rereplic 26µM*, Vif-APOBEC3F blk 0%, Vif-APOBEC3G blk 0% and Giardia killer inconclusive.
COC(=O)Cn1c(=NC(=O)c2cc(-c3cccs3)nc3ccccc23)sc2cc(S(N)(=O)=O)ccc21 was read as IL-1B inflam inh -12, SW480 rereplic inconclusive, MCF10A rereplic 7.3µM*, Vif-APOBEC3F blk 0%, Vif-APOBEC3G blk -4% and Giardia killer 2.
`Cc1ccc2c(n1)sc1c(-c3ccc(Br)cc3)c(C#N)c(N)nc12` gave IL-1B inflam inh -3, SW480 rereplic 2.3µM*, MCF10A rereplic inconclusive, Vif-APOBEC3F blk inconclusive, Vif-APOBEC3G blk -23% and Giardia killer -1.
Screening Cc1ccc2cc3cc(C(=O)N4CC(C)CC(C)C4)oc3nc2c1 (centres undefined) returned IL-1B inflam inh -53*, SW480 rereplic 7%, MCF10A rereplic 8%, Vif-APOBEC3F blk -5%, Vif-APOBEC3G blk 4% and Giardia killer 11.
Screening CN(C(=O)COC(=O)CNC(=O)C1CCCCC1)c1ccccc1 returned IL-1B inflam inh 13, SW480 rereplic 21µM*, MCF10A rereplic -3%, Vif-APOBEC3F blk 0%, Vif-APOBEC3G blk -2% and Giardia killer 7.
COc1ccc(C2CC(=O)c3cc(-c4nc(-c5ccc(Cl)cc5)cs4)c(=O)[nH]c3C2)cc1OC (centres undefined) was read as Vif-APOBEC3F blk -12% and Vif-APOBEC3G blk 0%.
`CCc1ccc(C(=O)Cn2ncc(Cl)c(Cl)c2=O)cc1` gave IL-1B inflam inh -116*, SW480 rereplic 7.3µM*, MCF10A rereplic 5.8µM*, Vif-APOBEC3F blk -10%, Vif-APOBEC3G blk inconclusive and Giardia killer 11.
For Cc1ccc(S(=O)(=O)CC(=O)Nc2ccc(S(=O)(=O)Nc3ccccn3)cc2)cc1 the results were IL-1B inflam inh -16, SW480 rereplic -50%, MCF10A rereplic 1.5µM*, Vif-APOBEC3F blk 0%, Vif-APOBEC3G blk 2% and Giardia killer 9.
For CCN1CCc2c(sc(-n3cccc3)c2C(CCC(C)C)NC(=O)NCCC(=O)OC)C1 (centres undefined) the results were Vif-APOBEC3F blk 1% and Vif-APOBEC3G blk -8%.
`Cc1ccc(CN2C(=O)N/C(=C/c3ccc(-c4ccc(C(=O)O)cc4)o3)C2=O)cc1` gave IL-1B inflam inh 0, SW480 rereplic 4.6µM*, MCF10A rereplic 8.2µM*, Vif-APOBEC3F blk -5%, Vif-APOBEC3G blk 2% and Giardia killer 11.
Screening C=C1C=C(C(F)F)n2ncc(C(=O)Nc3cccc(CC)c3)c2N1 returned Vif-APOBEC3G blk 3%.
Screening CCNc1ccc(Br)cc(C(=O)/C=C/c2ccc(Cl)cc2Cl)c1=O returned IL-1B inflam inh -98*, SW480 rereplic inconclusive, MCF10A rereplic 21µM*, Vif-APOBEC3F blk inconclusive, Vif-APOBEC3G blk inconclusive and Giardia killer -6.
Screening COc1ccc2c(c1)[nH]c1c(=O)n(/N=C/C3C(C)C=C(C)CC3C)c(=O)[nH]c12 (centres undefined) returned IL-1B inflam inh 6, SW480 rereplic 5%, MCF10A rereplic inconclusive, Vif-APOBEC3F blk 1%, Vif-APOBEC3G blk -4% and Giardia killer 1.

Source: PubChem
